# Source: article PMC7862700, “An all-to-all approach to the identification of sequence-specific readers for epigenetic DNA modifications on cytosine”
# Legend:
# Test in all cases: DAPPL (digital affinity profiling via proximity ligation, sequencing); 10 mM Tris-HCl pH 7.5, 50 mM NaCl, 1 mM DTT, 4% glycerol, room temperature, 30 min; GST-TFs on glutathione beads, 16-mer random dsDNA library, 0.1% formaldehyde crosslink after washing; high values mean tight binding
# [1] = target: T1, FLI1 (Homo sapiens, UniProt Q01543 1-452); conditions: protein: recombinant; tags: N-terminal GST; dsDNA, one strand shown
# T1 sequence: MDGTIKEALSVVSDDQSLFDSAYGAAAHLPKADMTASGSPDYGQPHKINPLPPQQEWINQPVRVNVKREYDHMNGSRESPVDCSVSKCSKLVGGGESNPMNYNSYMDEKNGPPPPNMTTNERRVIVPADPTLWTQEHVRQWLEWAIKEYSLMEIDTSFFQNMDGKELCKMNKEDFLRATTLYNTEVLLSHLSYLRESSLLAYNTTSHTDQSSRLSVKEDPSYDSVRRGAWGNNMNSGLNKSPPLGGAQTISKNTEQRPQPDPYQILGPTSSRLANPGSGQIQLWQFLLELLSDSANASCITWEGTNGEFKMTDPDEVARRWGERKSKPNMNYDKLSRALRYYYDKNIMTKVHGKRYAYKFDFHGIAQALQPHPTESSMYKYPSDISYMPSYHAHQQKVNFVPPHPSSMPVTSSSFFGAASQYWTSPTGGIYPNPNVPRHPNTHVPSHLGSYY
# Procedure, shortened: (§1)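 A tag-only sample was pooled with DNA-barcoded human transcription factors that had been expressed in yeast as GST fusions and captured on glutathione beads. The pools were incubated for 30 min at room temperature with 200 nmole of a random double-stranded 16-mer DNA library in Tris/NaCl/DTT/glycerol buffer, then washed, crosslinked with 0.1% formaldehyde, proximity-ligated (BsaI/T4 ligase, 1 h, 37 °C), PCR-amplified and sequenced on an Illumina NextSeq500. Binding signal is each hexamer's read frequency for a factor divided by its frequency for the tag-only sample.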
# [2] = target: T2, ELK1 (Homo sapiens, UniProt P19419 1-428); conditions: protein: recombinant; tags: N-terminal GST; dsDNA, one strand shown
# T2 sequence: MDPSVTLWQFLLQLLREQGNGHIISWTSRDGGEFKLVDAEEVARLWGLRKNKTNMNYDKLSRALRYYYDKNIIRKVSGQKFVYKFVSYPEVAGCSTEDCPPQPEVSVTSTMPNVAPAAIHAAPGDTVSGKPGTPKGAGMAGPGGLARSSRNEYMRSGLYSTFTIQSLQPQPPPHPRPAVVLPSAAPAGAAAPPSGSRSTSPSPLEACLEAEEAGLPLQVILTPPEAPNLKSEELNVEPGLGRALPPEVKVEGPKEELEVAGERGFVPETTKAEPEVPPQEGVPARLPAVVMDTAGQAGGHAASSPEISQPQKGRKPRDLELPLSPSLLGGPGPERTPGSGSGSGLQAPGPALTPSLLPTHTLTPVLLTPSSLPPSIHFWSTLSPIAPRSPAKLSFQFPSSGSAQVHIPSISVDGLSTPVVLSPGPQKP
# Procedure, shortened: as §1
# [3] = target: T3, GABPA (Homo sapiens, UniProt Q06546 1-454); conditions: protein: recombinant; tags: N-terminal GST; dsDNA, one strand shown
# T3 sequence: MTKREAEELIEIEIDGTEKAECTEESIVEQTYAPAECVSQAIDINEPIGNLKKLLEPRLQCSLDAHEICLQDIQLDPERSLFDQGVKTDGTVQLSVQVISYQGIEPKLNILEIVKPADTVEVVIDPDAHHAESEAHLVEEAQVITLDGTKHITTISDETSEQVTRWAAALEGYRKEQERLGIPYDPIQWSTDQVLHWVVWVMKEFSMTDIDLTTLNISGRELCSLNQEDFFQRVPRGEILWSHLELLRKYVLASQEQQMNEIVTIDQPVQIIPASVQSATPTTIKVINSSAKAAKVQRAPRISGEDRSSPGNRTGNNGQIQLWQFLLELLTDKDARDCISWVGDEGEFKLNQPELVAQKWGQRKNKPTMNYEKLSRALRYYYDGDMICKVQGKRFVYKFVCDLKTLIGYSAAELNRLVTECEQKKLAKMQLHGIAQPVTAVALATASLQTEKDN
# Procedure, shortened: as §1
# [4] = target: T4, ERG (Homo sapiens, UniProt P11308 1-479); conditions: protein: recombinant; tags: N-terminal GST; dsDNA, one strand shown
# T4 sequence: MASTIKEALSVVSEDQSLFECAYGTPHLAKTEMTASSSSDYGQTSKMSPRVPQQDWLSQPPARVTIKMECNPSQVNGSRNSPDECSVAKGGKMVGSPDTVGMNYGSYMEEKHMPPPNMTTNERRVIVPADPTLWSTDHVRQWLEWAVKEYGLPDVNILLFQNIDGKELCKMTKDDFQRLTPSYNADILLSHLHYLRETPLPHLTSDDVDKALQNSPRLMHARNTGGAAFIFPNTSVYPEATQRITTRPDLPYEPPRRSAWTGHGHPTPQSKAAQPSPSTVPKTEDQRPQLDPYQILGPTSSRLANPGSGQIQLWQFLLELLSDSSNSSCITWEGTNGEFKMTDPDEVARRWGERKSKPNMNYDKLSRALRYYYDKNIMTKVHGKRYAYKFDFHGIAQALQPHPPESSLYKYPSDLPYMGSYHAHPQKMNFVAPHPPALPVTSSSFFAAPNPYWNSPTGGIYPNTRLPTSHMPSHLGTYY
# Procedure, shortened: as §1
# [5] = target: ELF1 (Homo sapiens, UniProt P32519 1-619); conditions: protein: recombinant; tags: N-terminal GST; dsDNA, one strand shown
# Procedure, shortened: as §1
# [6] = target: T5, EHF (Homo sapiens, UniProt Q9NZC4 1-300); conditions: protein: recombinant; tags: N-terminal GST; dsDNA, one strand shown
# T5 sequence: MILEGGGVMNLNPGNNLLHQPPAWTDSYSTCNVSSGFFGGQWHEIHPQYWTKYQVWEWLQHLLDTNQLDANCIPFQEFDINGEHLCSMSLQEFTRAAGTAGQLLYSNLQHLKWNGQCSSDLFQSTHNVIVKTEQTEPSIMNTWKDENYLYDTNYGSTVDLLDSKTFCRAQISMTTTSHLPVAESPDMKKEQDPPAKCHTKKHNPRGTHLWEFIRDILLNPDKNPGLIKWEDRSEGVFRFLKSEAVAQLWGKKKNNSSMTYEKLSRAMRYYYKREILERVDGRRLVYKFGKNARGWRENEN
# Procedure, shortened: as §1
# [7] = target: SPI1 (Homo sapiens, UniProt P17947 1-270); conditions: protein: recombinant; tags: N-terminal GST; dsDNA, one strand shown
# Procedure, shortened: as §1
# [8] = target: SPIB (Homo sapiens, UniProt Q01892 1-262); conditions: protein: recombinant; tags: N-terminal GST; dsDNA, one strand shown
# Procedure, shortened: as §1
# [9] = target: T6, ELK3 (Homo sapiens, UniProt P41970 1-407); conditions: protein: recombinant; tags: N-terminal GST; dsDNA, one strand shown
# T6 sequence: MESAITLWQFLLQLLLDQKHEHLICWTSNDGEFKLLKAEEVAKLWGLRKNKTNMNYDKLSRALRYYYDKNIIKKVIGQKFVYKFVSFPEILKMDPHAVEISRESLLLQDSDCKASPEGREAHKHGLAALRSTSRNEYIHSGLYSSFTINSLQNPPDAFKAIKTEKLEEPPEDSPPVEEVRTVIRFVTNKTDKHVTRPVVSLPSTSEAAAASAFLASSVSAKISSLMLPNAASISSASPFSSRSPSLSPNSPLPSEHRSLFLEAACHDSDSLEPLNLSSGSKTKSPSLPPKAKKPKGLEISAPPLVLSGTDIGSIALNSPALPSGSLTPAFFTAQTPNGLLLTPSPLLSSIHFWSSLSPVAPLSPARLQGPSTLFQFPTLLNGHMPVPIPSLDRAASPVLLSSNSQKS
# Procedure, shortened: as §1
# [10] = target: T7, FEV (Homo sapiens, UniProt Q99581 1-238); conditions: protein: recombinant; tags: N-terminal GST; dsDNA, one strand shown
# T7 sequence: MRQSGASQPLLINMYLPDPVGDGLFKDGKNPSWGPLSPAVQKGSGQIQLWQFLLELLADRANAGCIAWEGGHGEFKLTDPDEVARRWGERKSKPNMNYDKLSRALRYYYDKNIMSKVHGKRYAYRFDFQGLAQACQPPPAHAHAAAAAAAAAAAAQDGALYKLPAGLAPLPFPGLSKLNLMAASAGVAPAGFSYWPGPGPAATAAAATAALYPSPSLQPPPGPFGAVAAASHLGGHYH
# Procedure, shortened: as §1
# [11] = target: ETV5 (Homo sapiens, UniProt P41161 1-510); conditions: protein: recombinant; tags: N-terminal GST; dsDNA, one strand shown
# Procedure, shortened: as §1
# [12] = target: HSF1 (Homo sapiens, UniProt Q00613 1-529); conditions: protein: recombinant; tags: N-terminal GST; chain copies: 3; dsDNA, one strand shown
# Procedure, shortened: as §1
# [13] = target: ELF4 (Homo sapiens, UniProt Q99607 1-663); conditions: protein: recombinant; tags: N-terminal GST; dsDNA, one strand shown
# Procedure, shortened: as §1
# [14] = target: T8, ELK4 (Homo sapiens, UniProt P28324-2 1-405); conditions: protein: recombinant; tags: N-terminal GST; dsDNA, one strand shown
# T8 sequence: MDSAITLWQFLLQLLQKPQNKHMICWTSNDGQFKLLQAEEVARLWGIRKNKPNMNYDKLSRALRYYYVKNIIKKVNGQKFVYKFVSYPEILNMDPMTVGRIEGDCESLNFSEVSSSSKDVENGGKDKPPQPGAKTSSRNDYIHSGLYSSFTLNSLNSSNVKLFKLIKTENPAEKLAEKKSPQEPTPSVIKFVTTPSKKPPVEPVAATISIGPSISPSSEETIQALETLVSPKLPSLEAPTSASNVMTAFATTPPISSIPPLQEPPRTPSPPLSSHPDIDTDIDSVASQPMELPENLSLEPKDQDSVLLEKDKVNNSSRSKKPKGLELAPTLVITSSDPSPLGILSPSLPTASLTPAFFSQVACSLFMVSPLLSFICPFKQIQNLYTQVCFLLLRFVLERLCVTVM
# Procedure, shortened: as §1
# [15] = target: T9, ETV2 (Homo sapiens, UniProt O00321 1-342); conditions: protein: recombinant; tags: N-terminal GST; dsDNA, one strand shown
# T9 sequence: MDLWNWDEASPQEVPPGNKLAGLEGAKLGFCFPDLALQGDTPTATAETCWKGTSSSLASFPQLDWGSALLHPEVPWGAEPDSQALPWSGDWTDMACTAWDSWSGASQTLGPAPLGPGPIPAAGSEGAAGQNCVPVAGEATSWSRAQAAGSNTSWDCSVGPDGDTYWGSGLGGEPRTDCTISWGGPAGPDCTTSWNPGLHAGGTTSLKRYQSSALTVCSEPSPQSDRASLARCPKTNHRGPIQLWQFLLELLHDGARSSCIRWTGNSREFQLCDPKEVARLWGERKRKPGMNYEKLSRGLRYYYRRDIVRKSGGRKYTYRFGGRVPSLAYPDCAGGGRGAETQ
# Procedure, shortened: as §1
# [16] = target: T10, ELF3 (Homo sapiens, UniProt P78545 1-371); conditions: protein: recombinant; tags: N-terminal GST; dsDNA, one strand shown
# T10 sequence: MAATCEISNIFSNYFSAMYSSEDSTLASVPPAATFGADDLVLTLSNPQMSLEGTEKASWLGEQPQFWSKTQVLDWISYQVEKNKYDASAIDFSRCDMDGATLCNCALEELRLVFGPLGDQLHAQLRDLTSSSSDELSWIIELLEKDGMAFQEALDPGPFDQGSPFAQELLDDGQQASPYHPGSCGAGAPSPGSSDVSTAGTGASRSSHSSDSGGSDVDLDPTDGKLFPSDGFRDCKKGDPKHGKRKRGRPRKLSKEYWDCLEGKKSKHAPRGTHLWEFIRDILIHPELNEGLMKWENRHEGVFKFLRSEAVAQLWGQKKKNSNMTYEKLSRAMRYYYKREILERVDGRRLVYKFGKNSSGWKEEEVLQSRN
# Procedure, shortened: as §1
# [17] = target: CRX (Homo sapiens, UniProt O43186 1-299); conditions: protein: recombinant; tags: N-terminal GST; dsDNA, one strand shown
# Procedure, shortened: as §1
# [18] = target: ETV1 (Homo sapiens, UniProt P50549 1-477); conditions: protein: recombinant; tags: N-terminal GST; dsDNA, one strand shown
# Procedure, shortened: as §1
# Sequence of ELF1 (P32519 whole entry): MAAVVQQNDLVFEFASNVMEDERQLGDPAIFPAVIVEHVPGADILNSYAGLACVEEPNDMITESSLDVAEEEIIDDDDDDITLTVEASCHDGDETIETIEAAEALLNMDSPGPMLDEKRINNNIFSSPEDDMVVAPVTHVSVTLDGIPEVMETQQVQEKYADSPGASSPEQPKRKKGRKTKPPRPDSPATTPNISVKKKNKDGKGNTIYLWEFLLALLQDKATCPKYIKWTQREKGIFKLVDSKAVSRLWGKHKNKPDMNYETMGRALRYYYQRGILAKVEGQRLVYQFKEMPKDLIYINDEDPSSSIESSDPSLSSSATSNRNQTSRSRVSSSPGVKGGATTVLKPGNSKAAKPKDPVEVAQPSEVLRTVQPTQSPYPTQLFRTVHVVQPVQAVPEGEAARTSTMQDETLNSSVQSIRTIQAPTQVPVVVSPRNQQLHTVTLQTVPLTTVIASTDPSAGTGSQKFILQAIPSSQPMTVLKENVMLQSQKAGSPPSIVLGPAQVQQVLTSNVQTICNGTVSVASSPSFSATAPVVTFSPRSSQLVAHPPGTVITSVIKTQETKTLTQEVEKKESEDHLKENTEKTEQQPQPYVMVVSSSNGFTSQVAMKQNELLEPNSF
# Sequence of ELF4 (Q99607 whole entry): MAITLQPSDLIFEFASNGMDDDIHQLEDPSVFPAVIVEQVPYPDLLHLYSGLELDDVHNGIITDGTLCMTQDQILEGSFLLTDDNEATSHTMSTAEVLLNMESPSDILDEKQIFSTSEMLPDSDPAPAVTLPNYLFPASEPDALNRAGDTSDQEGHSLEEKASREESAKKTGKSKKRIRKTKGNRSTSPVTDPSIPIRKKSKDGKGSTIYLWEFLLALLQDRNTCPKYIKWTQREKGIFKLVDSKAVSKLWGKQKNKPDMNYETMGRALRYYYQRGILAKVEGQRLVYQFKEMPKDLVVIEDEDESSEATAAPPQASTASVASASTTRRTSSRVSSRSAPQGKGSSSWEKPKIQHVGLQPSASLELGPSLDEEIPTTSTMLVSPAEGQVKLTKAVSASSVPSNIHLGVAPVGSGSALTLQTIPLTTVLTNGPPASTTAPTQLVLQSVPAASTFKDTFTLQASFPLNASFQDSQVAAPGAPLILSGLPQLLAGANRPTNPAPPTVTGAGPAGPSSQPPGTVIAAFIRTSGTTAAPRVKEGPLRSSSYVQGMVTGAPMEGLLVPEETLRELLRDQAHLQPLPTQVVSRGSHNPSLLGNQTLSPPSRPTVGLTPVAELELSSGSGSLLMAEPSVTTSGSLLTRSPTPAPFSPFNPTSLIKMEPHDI
# Sequence of CRX (O43186 whole entry): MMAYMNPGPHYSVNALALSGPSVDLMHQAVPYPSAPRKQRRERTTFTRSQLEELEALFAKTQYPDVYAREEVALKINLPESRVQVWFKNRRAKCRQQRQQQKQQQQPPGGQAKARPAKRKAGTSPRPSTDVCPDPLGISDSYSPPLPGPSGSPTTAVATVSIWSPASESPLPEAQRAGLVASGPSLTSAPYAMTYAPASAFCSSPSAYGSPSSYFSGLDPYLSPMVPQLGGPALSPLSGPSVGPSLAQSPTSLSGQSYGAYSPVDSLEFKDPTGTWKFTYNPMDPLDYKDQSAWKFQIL
# Sequence of ETV5 (P41161 whole entry): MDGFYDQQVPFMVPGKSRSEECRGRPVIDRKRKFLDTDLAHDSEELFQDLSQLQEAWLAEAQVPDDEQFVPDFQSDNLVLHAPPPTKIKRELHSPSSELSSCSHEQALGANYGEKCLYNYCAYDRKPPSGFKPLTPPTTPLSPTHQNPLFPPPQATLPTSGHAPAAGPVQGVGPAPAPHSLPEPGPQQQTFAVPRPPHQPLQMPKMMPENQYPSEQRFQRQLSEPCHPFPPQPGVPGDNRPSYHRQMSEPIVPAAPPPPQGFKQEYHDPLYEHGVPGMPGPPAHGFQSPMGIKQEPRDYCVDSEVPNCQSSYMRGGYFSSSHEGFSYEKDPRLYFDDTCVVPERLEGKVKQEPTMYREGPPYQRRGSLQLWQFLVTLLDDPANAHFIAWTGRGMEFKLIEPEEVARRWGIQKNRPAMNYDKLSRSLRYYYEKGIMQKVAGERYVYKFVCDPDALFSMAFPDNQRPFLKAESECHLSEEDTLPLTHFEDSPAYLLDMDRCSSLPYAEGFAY
# Sequence of HSF1 (Q00613 whole entry): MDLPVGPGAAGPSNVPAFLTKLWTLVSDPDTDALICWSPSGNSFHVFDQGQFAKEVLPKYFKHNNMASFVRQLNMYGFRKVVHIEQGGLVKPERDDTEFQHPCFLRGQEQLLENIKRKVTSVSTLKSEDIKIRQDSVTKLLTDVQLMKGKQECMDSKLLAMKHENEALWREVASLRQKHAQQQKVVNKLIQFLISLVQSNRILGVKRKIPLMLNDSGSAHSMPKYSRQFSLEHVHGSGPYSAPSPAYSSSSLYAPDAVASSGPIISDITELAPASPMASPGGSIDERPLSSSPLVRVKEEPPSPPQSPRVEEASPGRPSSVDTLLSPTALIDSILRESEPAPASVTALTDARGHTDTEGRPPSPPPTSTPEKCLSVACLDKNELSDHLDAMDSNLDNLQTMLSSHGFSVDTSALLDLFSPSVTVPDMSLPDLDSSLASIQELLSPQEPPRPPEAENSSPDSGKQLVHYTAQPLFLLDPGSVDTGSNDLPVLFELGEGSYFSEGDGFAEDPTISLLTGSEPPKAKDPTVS
# Sequence of ETV1 (P50549 whole entry): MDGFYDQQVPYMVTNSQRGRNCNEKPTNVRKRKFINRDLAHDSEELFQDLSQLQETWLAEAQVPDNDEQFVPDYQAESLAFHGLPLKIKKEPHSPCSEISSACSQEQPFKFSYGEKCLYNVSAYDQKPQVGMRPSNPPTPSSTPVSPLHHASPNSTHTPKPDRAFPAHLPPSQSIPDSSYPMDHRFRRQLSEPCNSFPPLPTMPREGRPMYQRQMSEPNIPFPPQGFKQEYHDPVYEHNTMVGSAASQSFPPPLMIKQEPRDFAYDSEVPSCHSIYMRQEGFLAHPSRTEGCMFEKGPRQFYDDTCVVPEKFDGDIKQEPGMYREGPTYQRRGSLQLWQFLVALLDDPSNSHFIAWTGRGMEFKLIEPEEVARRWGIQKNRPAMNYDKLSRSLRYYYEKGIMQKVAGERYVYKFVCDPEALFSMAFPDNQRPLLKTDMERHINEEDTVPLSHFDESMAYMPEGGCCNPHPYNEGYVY
# Sequence of SPIB (Q01892 whole entry): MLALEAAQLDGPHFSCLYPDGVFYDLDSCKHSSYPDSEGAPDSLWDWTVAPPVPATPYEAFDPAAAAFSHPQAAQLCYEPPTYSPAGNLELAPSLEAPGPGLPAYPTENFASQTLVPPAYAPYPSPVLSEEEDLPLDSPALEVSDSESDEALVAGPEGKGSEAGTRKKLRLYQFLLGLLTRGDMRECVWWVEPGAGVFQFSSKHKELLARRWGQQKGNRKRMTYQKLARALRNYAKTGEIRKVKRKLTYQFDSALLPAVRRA
sequence,measurement,setting,value
TACAAA,binding signal,[1],"1.14 fold enrichment (6-mer frequency, TF over GST control)"
same,binding signal,[2],"1.14 fold enrichment (6-mer frequency, TF over GST control)"
same,binding signal,[3],"1.1 fold enrichment (6-mer frequency, TF over GST control)"
same,binding signal,[4],"1.08 fold enrichment (6-mer frequency, TF over GST control)"
same,binding signal,[5],"1.14 fold enrichment (6-mer frequency, TF over GST control)"
same,binding signal,[6],"1.2 fold enrichment (6-mer frequency, TF over GST control)"
same,binding signal,[7],"1.07 fold enrichment (6-mer frequency, TF over GST control)"
same,binding signal,[8],"1.06 fold enrichment (6-mer frequency, TF over GST control)"
same,binding signal,[9],"1.06 fold enrichment (6-mer frequency, TF over GST control)"
same,binding signal,[10],"1.11 fold enrichment (6-mer frequency, TF over GST control)"
same,binding signal,[11],"1.15 fold enrichment (6-mer frequency, TF over GST control)"
same,binding signal,[12],"1.12 fold enrichment (6-mer frequency, TF over GST control)"
same,binding signal,[13],"1.13 fold enrichment (6-mer frequency, TF over GST control)"
same,binding signal,[14],"1.09 fold enrichment (6-mer frequency, TF over GST control)"
same,binding signal,[15],"1.17 fold enrichment (6-mer frequency, TF over GST control)"
same,binding signal,[16],"1.06 fold enrichment (6-mer frequency, TF over GST control)"
same,binding signal,[17],"1.22 fold enrichment (6-mer frequency, TF over GST control)"
same,binding signal,[18],"1.14 fold enrichment (6-mer frequency, TF over GST control)"
